From PubChem
Most compounds without a hit are left out; they make up all but 17% or so of the library.
TDP1 cell CPT = growth inhibition of DT40 Tdp1-/-;hTDP1 cells with camptothecin (screen for TDP1 inhibitors) | chicken DT40 Tdp1-/-;hTDP1 cells + 20 nM CPT, ATP luminescence, 48 h | Potency, µM (highest dose often 46.2 µM), inactives show at the top dose activity change, negative = growth inhibition, actives largely listed as inhibitors | 420,000 compounds, 12% hits | AID 686979; also: % is scaled to controls: 0 for no effect and ±100 for the full control effect; nearly all actives have a fitted effect of over 55% in size
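Chicken DT40 Tdp1-/- cells stably complemented with human TDP1 were seeded at 400 cells/well in medium containing 20 nM camptothecin, exposed to pin-transferred compounds, and grown at 37 °C for at least 48 hr. Viability was read as ATP luminescence.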
TDP1 block = TDP1 (human) enzyme inhibition; Q9NUW8; recombinant TDP1, AlphaScreen DNA substrate cleavage; Potency, µM (top dose mostly 130 µM), without a hit: top-dose activity change, negative = inhibition, usual class: inhibitors; 350,000 compounds, 0.28% hits; also: % is scaled to controls: 0 for no effect and ±100 for the full control effect; nearly all actives have a fitted effect of over 40% in size
Target sequence (Q9NUW8 whole entry, looked up): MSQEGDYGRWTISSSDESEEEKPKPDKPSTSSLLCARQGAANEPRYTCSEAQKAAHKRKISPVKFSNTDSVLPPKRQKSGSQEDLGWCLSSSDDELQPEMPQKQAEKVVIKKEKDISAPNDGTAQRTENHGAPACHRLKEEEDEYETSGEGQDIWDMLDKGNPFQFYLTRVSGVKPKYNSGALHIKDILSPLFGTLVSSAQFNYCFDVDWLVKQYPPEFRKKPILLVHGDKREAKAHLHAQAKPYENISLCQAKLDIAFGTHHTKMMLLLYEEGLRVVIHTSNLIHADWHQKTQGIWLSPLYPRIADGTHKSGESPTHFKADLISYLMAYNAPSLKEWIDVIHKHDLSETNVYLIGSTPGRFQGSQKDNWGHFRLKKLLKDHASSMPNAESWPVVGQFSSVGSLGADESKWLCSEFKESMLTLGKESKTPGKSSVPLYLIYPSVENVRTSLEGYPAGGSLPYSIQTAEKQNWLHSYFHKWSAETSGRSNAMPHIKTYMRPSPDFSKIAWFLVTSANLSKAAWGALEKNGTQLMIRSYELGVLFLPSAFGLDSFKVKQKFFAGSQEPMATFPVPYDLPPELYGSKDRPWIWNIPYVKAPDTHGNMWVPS
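Recombinant E. coli-expressed Tdp1 (1 nM) preincubated with compound 15 min at RT, then 5'-biotin/3'-phosphotyrosine-FITC DNA substrate (15 nM) added for 5 min. AlphaScreen beads (10 ug/ml) added, 10 min RT; tyrosine-FITC cleavage read as signal loss.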
ClpP mod = qHTS Assay for Activators of ClpP; 340,000 compounds, 1.9% hits; AID 651965, 2013; ATP-dependent Clp protease proteolytic subunit (Bacillus subtilis (strain 168)), P80244; Potency, µM (doses to about 57.5 µM), for the others: at the top dose activity change, negative = active; purified B. subtilis ClpP, FRET peptide cleavage, 20 min; active = well fitted falling curve with a large enough effect; inconclusive = small, poorly fitted or top-dose-only effect; inactive = no such curve, though single readings can be large or run the other way; also: the source files actives as falling curves though it sought activators and does not explain the sign; nearly all actives have a fitted effect of over 65% in size
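Buffer: 100 mM Tris/HCl pH8, 100 mM KCl, 0.05% low protease BSA, 2.5% glycerol, 0.01% Tween-20. ClpP 10 microg/mL final; 20 min RT; delta FRET normalized to ADEP and DMSO controls.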
DT40 TDP1 no CPT = qHTS for Inhibitors of human tyrosyl-DNA phosphodiesterase 1 (TDP1): qHTS in cells in absence of CPT | Potency, µM (doses to about 46.2 µM), for inactives: at the top dose activity change, negative = growth inhibition, hits mostly inhibitors | 420,000 compounds, 15% hits | AID 686978, 2013 | DT40 Tdp1-/- hTDP1 cells, no CPT, ATP luminescence, 48 h; also: % is scaled to controls: 0 for no effect and ±100 for the full control effect; nearly all actives have a fitted effect of over 55% in size
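Seeded 400 DT40-hTDP1 cells/well (vehicle DMSO, no 20 nM CPT); pinned compounds; ≥48 hr at 37 °C; CellTiter-Glo luminescence as viability measure.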
Active calls of the source: *; ? = inconclusive; nt = no result given; [ ] = dose if it differs, or a comment. Unless noted, calls follow the shape of the dose curve; as a rule, active = well fitted curve in the direction sought with a large enough effect; inconclusive = small, poorly fitted or top-dose-only effect, or another doubt; inactive = no such curve, though single readings can be large; an effect the other way counts as inactive or inconclusive. Potency is read from the fitted curve at half-maximal effect.

SMILES | TDP1 cell CPT | TDP1 block | ClpP mod | DT40 TDP1 no CPT
CCC(=O)N1CCC2(CC1)Oc1ccc(Cl)cc1C(=O)C21CC(c2ccccc2)=NO1 (stereo not drawn) | ? | 5% | -6% | 26µM*
O=C(/C=C/c1cn(-c2ccccc2)nc1-c1ccc2c(c1)OCCO2)NCCO | -3% | 5% | nt | -14%
Cn1cc(CC(=O)N2CCN(c3ccc(Cl)cc3)CC2)c2ccccc21 | ? | 9% | -3% | 13µM*
O=C(NCc1ccncc1)c1nnc(Cc2c(F)cccc2Cl)o1 | -26% | 1% | 2% | -14%
CC1(C)SC(=S)N(/N=C/c2cccnc2)C1N(O)C(=O)Nc1ccccc1 (stereo not drawn) | 0% | 4% | -6% | -15%
CN1C(=O)C(C)(C)c2cc(S(=O)(=O)N3CCC(C(=O)NCc4ccc(F)cc4)CC3)ccc21 | 7.3µM* | nt | 0% | ?
COc1ccc(Nc2nc3[nH]c(=O)cc(O)c3s2)cc1 | 12µM* | 7% | nt | 18µM*
Cc1cc2c(C)nc3ccccc3c2o1 | 6% | 5% | -11% | -3%
Cc1ccccc1C(=O)N1c2ccccc2OCC1C(C)(C)C (stereo not drawn) | ? | nt | 0% | 21µM*
CC(C)c1ccc(NC(=O)C2CCCN(S(=O)(=O)c3ccc(Br)s3)C2)cc1 (stereo not drawn) | ? | 5% | -13% | ?
CC(NC(=O)c1ccco1)C(=O)N1CCN(c2cccc(C(F)(F)F)c2)CC1 (stereo not drawn) | 13µM* | -1% | -2% | 10µM*
COCCCn1cc(CN2CC(N3CCCCC3)CS2(=O)=O)nn1 (stereo not drawn) | 1% | nt | 1% | 0%
O=C(O)Cc1cc2ccccc2nc1C(=O)O | -10% | 8%[56.1 µM] | nt | -9%
CCC(Sc1nnc(C)n2c1cc1occc12)C(=O)Nc1ccccc1F (stereo not drawn) | 21µM* | -3% | -3% | 26µM*
O=C(CC1(O)C(=O)N(Cc2ccccc2)c2ccccc21)c1ccncc1 (stereo not drawn) | 3.7µM* | 3% | -1% | 3.7µM*
O=C([C@@H]1C[C@@H](Sc2nc3ccccc3[nH]2)CN1Cc1c(F)cccc1F)N1CCOCC1 | -13% | nt | nt | -17%
CCc1ccc2oc(-c3cccc(NC(=O)c4ccc(N5CCC(C)CC5)c([N+](=O)[O-])c4)c3)nc2c1 | ? | 5% | 0% | ?
CCCS(=O)(=O)c1nc(S(=O)(=O)c2ccc(C)cc2)c(NCCCOC(C)C)s1 | ? | 0% | -1% | 16µM*
CCCc1ccc(C(O)c2ncc(-c3ccccc3F)[nH]2)cc1 (stereo not drawn) | 18µM* | nt | 0% | ?
COC(=O)c1ccc2c(=O)[nH]c(COC(=O)c3c(-c4ccccc4)noc3C)nc2c1 | ? | -6%[0.505 µM] | nt | -29%
O=C1NC[C@H](CCCCN2C[C@H](Cc3ccc(O)cc3)N(CC3CCCCC3)C(=O)C2=O)N(CCc2ccc(O)cc2)C1=O | 2% | nt | 1% | -6%
COc1ccccc1CNC(=O)C1(C)CCN1Cc1ccc2ccccc2c1 (stereo not drawn) | -95% | nt | -2% | -98%
O=C1c2cccc3cccc(c23)C(=O)N1CCN1CCN(C(=S)Nc2ccc(Cl)cc2)CC1 | ? | -1% | -1% | ?
Cc1cnc(CNc2ncnc3ccc(-c4cccc(C#N)c4)cc23)cn1 | ? | 8%[56.1 µM] | nt | ?
CC1CC(C)CN(S(=O)(=O)c2ccc3c(c2)CC(C)N3C(=O)C2CCC2)C1 (stereo not drawn) | 23µM* | 0% | -2% | 15µM*
SMILES | TDP1 cell CPT | TDP1 block | ClpP mod | DT40 TDP1 no CPT
O=C(NCc1ccccc1)C(=O)Nc1c2c(nn1-c1ccccc1)CSC2 | 16µM* | 8% | -8% | 18µM*
Cc1ccc(CSc2nc(-c3cccs3)ccc2C#N)cc1 | -28% | -15% | 4% | -22%
Cc1ccc(S(=O)(=O)N(C)CCCC(=O)N2CCN(C=O)CC2)cc1 | -15% | 5% | -1% | -11%
COc1ccc(C2=NS(=O)(=O)N(C)C(C(=O)Nc3ccc(OC)c(OC)c3)=C2)cc1 | ? | nt | 0% | 16µM*
CCOc1ccc(/C=N/NC(=O)c2nnn(-c3nonc3N)c2CN2CCC(C)CC2)cc1 | -22% | 5% | ? | ?
Cc1ccc2nc(SCc3cccc([N+](=O)[O-])c3)nc(C)c2c1 | ? | 6% | 4% | ?
O=S(=O)(NCc1ccccc1Cl)c1ccc(-c2cnc(C3CC3)o2)cc1 | 3.7µM* | -1% | 5% | 2.9µM*
Cc1ccc(C)c(N2CCN(C(=O)CCC(=O)N3CCOc4ccc(Cl)cc43)CC2)c1 | 15µM* | nt | 0% | 26µM*
CC1OC(OC2C(CO)OC(OC3C(CO)OC(O)C(O)C3O)C(O)C2O)C(O)C(O)C1NC1C=C(CO)C(O)C(O)C1O (stereo not drawn) | -10% | 7% | nt | -2%
Nc1c(C(=O)Nc2ccccc2)sc2nc(-c3ccco3)ccc12 | 23µM* | 1% | 16µM* | 18µM*
Cc1ccc(CN2CCCn3nc(C(=O)NCc4ccc(OC(C)C)cc4)cc3C2=O)cc1 | 18µM* | 9% | -4% | 16µM*
CN1/C(=C\C(=O)COC(=O)C2COc3ccccc3O2)C(C)(C)c2ccccc21 (stereo not drawn) | 12µM* | 1% | -28% | ?
Cc1[nH]n(C(N)=S)c(=O)c1N=Nc1cccc(C(F)(F)F)c1 | ? | nt | -4% | ?
CC[C@@H](C)[C@H](CN[C@H](CNC)C(C)C)NC[C@@H](C)c1ccc(CC(C)C)cc1 | 1.5µM* | nt | -1% | 1.5µM*
CC(C)(O)C#Cc1ccc(N2C(c3ccsc3)=Cc3ccc(F)cc3C2c2c[nH]c3ccccc23)cc1 (stereo not drawn) | ? | nt | 5% | 18µM*
C[C@H](NC(=O)c1nc[nH]c1C(=O)N(C)Cc1ccccc1)c1ccccc1 | -28% | 1% | -1% | -12%
CC(C)(C)C(=O)OCOC(=O)[C@@H]1N2C(=O)[C@@H](NC(=O)[C@H](N)c3ccccc3)[C@H]2SC1(C)C | -15%[21.1 µM] | 10%[21 µM] | nt | -6%[21.1 µM]
CCC(=O)Nc1ccc(NC(=S)NC(=O)/C=C/c2ccccc2)cc1 | ? | ? | -4% | 7.3µM*
CCCCn1c(CN2CCN(C(=O)OCC)CC2)nc2c1c(=O)n(C)c(=O)n2C | 12µM* | 0% | -1% | 9.2µM*
Cc1ccc(-n2ncc(C(=O)Nc3cc(Cl)ccc3Cl)c2C2CCNCC2)cc1 | 23µM* | 0% | nt | 23µM*
O=C(O)c1ccc(CS(=O)(=O)c2ccc(Br)cc2)cc1 | 7% | nt | 0% | 9%
COc1ccc(CCNC(=O)c2ccc3nc(N4CCCCC4)sc3c2)cc1OC | 18µM* | nt | -15% | 21µM*
CSc1oc(-c2ccc(F)cc2)nc1S(=O)(=O)c1ccc(F)cc1 | 15µM* | 6% | -6% | 23µM*
COc1ccccc1N1CCN(Cc2cc(COC(C)C)c3cccnc3c2O)CC1 | 4.6µM* | 8% | 1% | 4.6µM*
Cc1cc(=O)c2cc(Br)ccc2[nH]1 | 6.5µM* | 1% | 0% | 6.5µM*
CCOc1ccc(S(=O)(=O)Nc2ccc3c(c2)CCCN3C(=O)c2cccs2)cc1 | ? | 6% | 0% | -100%
Cc1c(C(=O)N2CCCC2)c(S(=O)(=O)Nc2ccccc2)c(C)n1C | -4% | 4% | 1% | 30%
